This note sets out measurements from PubChem BioAssay (EPA / NIEHS).

Each structure is given as a SMILES string. Where “and” joins values, the source holds several entries; their conditions need not be identical. Identical values can stand only once. More than one record can exist for a structure, and the calls need not agree. Calls of active or inactive are those of the source. How the source made its calls: active means hit-call score of the fitted dose curve at least 0.9, where 1 is the maximum; inactive means score below 0.9.

For assay [1], the target named is Transcription factor E2F1 (Homo sapiens) (UniProt Q01094). As to the kind of experiment: ATG_E2F_CIS: Attagene CIS-FACTORIAL HepG2 Assay for human E2F Transcription Factor 1 (AID 2282935). As to conditions: HepG2 Attagene cis-reporter, E2F reporter RNA transcripts; actives raise or lower the signal. An outline of the steps: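 In this cis-factorial format, endogenous factor activity drives transfected reporters in HepG2; transcripts collected at 24 h are quantified by fluorescence after RT-PCR and capillary separation.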
Transcription factor E2F1 (Homo sapiens), sequence (Q01094 whole entry, looked up): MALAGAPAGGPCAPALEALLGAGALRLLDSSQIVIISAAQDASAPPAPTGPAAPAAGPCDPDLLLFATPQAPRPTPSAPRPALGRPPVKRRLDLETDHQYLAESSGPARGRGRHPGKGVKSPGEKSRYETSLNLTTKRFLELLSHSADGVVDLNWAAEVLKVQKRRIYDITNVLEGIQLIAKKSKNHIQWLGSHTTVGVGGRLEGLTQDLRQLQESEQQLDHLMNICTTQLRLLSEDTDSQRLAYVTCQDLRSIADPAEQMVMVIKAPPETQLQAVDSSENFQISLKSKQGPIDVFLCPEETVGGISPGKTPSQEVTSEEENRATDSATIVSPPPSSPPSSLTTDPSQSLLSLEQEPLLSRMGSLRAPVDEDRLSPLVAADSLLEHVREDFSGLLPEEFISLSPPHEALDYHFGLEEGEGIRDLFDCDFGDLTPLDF

Assay [2] can be described thus: ATG_E_Box_CIS: Attagene CIS-FACTORIAL HepG2 Assay for human Enhancer Box (E-box) (AID 2282936). As to conditions: HepG2 E-box cis-reporter transcription, actives raise or lower the signal. Put shortly:
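Measured 24 h post-dosing in HepG2 cells transfected with multiple cis-regulated reporter units, signal being reporter mRNA induction detected by fluorescent RT-PCR with capillary electrophoresis; gain or loss fitted against DMSO.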

Assay [3] can be described thus: ATG_M_61_CIS: Attagene CIS-FACTORIAL HepG2 Assay for M61 Transcription Factor (Internal Marker) (AID 2282937). As to conditions: HepG2 Attagene CIS-FACTORIAL M61 internal marker reporter; actives raise or lower the signal. An outline of the steps:
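Fluorescence from labelled cDNA fragments, separated by capillary electrophoresis, quantifies reporter induction. HepG2 cells bearing transiently transfected cis-promoter MRTUs were incubated with test chemical for 24 h; DMSO defined baseline for gain/loss fitting.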

Assay [4] can be described thus: ATG_EGR_CIS: Attagene CIS-FACTORIAL HepG2 Assay for human Early Growth Response 1 (EGR1) (AID 2282938). The note with it: HepG2 Attagene CIS-FACTORIAL EGR reporter mRNA; actives raise or lower the signal. Put shortly:
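Cell-based multiplex transcription assay: HepG2 carrying transfected cis-element reporter units, 24 h chemical treatment. Fluorescence from capillary electrophoresis of RT-PCR products gives mRNA levels; fitting is bidirectional relative to DMSO.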

Assay [5] is described as follows: ATG_M_19_CIS: Attagene CIS-FACTORIAL HepG2 Assay for M19 Transcription Factor (Internal Marker) (AID 2282939). The note with it: HepG2 Attagene CIS-FACTORIAL M19 internal marker reporter; actives raise or lower the signal. Put shortly:
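Readout: fluorescent reporter-transcript fragments by capillary electrophoresis after RT-PCR. Human HepG2 liver cells carried transfected MRTU constructs reporting endogenous transcription-factor activity; exposure 24 h. Gain or loss of signal fitted relative to DMSO.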

Assay [6] can be described thus: ATG_ERE_CIS: Attagene CIS-FACTORIAL HepG2 Assay for Estrogen Response Element (ERE) (AID 2282940). The note with it: HepG2 ERE cis-reporter, Attagene RNA transcript; actives raise or lower the signal. An outline of the steps: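 Readout: reporter mRNA induction by RT-PCR, FAM-labelled primer extension, HpaI digestion and capillary electrophoresis, 24 h after dosing transfected HepG2 cells. Endogenous transcription factors act on cis-element-regulated reporters. Gain or loss fitted against DMSO.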

Assay [7] is described as follows: ATG_Ets_CIS: Attagene CIS-FACTORIAL HepG2 Assay for human Erythroblast Transformation Specific (ETS) (AID 2282941). The note with it: HepG2 ETS cis-reporter transcription, actives raise or lower the signal. Put shortly: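 Cis-regulated reporter mRNA induction in HepG2 (transient transfection), 24 h exposure, RT-PCR plus capillary electrophoresis detection; DMSO serves as negative control and baseline.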

The target of assay [8] is Hepatocyte nuclear factor 3-beta (Homo sapiens) (UniProt Q9Y261). Description: ATG_FoxA2_CIS: Attagene CIS-FACTORIAL HepG2 Assay for human Forkhead box A2 (FOXA2) (AID 2282942). The note with it: HepG2 cis-reporter transcription factor activity, 24 h; actives raise or lower the signal. An outline of the steps: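 In transiently transfected human HepG2 cells, promoter-driven reporter mRNA levels after 24 h chemical exposure are determined via RT-PCR with capillary electrophoresis. DMSO serves as baseline for bidirectional fitting.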
Hepatocyte nuclear factor 3-beta (Homo sapiens), sequence (Q9Y261 whole entry, looked up): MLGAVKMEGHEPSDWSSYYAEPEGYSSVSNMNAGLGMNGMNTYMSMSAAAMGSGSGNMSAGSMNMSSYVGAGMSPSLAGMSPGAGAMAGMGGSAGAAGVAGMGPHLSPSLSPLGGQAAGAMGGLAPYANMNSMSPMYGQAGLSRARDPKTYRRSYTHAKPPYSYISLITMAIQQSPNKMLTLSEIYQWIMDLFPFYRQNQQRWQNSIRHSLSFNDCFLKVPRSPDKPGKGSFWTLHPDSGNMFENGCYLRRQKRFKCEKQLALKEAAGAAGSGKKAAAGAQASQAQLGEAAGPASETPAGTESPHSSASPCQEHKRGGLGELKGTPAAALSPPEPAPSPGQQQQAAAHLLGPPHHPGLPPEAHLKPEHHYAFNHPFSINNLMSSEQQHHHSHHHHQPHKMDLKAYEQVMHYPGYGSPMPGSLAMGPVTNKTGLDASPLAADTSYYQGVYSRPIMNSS

A short description of assay [9]: ATG_FoxO_CIS: Attagene CIS-FACTORIAL HepG2 Assay for human Forkhead box O (FoxO) (AID 2282943). As to conditions: HepG2 Attagene cis-reporter, FoxO element, mRNA; actives raise or lower the signal. Put shortly: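 24 h chemical exposure, HepG2 with transient cis-MRTU transfection. RNA extraction, oligo(dT) RT, reporter-specific PCR, primer-extension labelling, HpaI digestion, CE fragment analysis; bidirectional fit, DMSO baseline.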

A short description of assay [10]: ATG_GATA_CIS: Attagene CIS-FACTORIAL HepG2 Assay for human GATA Binding Protein (AID 2282944). As to conditions: HepG2 GATA cis-element reporter, Attagene multiplex mRNA; actives raise or lower the signal. Put shortly: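 Read-out: fluorescent reporter mRNA fragments resolved by capillary electrophoresis after RT-PCR. Human liver HepG2 cells carried transiently transfected cis-regulated reporter constructs; chemicals incubated 24 h; gain or loss of signal fitted relative to DMSO.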

As for `CCCCCC=O`, the result in assay [1], in assay [2], in [3], in assay [4], in assay [5] and in assay [6] was inactive. Moreover, the outcome in [7], in [8], in assay [9] and in assay [10] was inactive.
What is called AC50 is the concentration giving half of the maximal activity seen. With `C=CC(=O)OCC(F)(F)C(F)(F)C(F)(F)C(F)(F)C(F)(F)C(F)(F)C(F)(F)F`, the call in assay [1], in assay [2], in assay [3], in assay [4], in assay [5] and in assay [7] was inactive. The compound was called inactive in assay [9] and in assay [10]. Further, the AC50 in assay [6] was 21 µM (active).
Consider `CCCCC(CC)COP(=O)(O)OCC(CC)CCCC` (stereo unspecified), for which the compound was called inactive in assay [1], in assay [2], in assay [3], in [4], in [5] and in [6]. Besides, the compound was called inactive in assay [7], in assay [8], in assay [9] and in assay [10].
Turning to `O=C(O)C(F)(F)C(F)(F)C(F)(F)C(F)(F)F`, the call in assay [1], in [2], in [3], in assay [4], in assay [5] and in assay [6] was inactive. Moreover, the call in [7], in assay [8], in [9] and in assay [10] was inactive.
Take `Nc1cc(Cl)c(N)c(Cl)c1`: the compound was classed as inactive in [1], in assay [2], in [3], in assay [5], in [7] and in [8]. Also, the outcome in [9] and in assay [10] was inactive. Also, the AC50 in [6] was 7.29 µM (active).
Regarding `FC(F)(F)C(F)(F)C(F)(F)N(C(F)(F)C(F)(F)C(F)(F)F)C(F)(F)C(F)(F)C(F)(F)F`, the compound was called inactive in [1], in [2], in assay [3], in [4], in assay [5] and in assay [6]. The call in assay [7], in assay [9] and in assay [10] was inactive.
With `FC(F)(F)C(F)(F)C(F)(F)C(F)(F)C(F)(F)C(F)(F)C(F)(F)I`, the outcome in assay [1], in assay [2], in assay [3], in assay [4], in [5] and in assay [7] was inactive. Further, the compound was called inactive in assay [8] and in assay [10]. Moreover, in [6], the AC50 was 5.59 µM (active).
For `C=CC(=O)OCC(F)(F)C(F)(F)C(F)(F)C(F)(F)COC(=O)C=C`, the compound was called inactive in [1], in assay [3], in assay [5], in assay [6], in assay [7] and in [8]. The result in assay [9] and in assay [10] was inactive. Further, the figures for the concentration at half-maximal activity (AC50) in [2] and in [4] were 34.9 µM (active) and 63 µM (active), respectively.
For the compound `O=C(CC(=O)C(F)(F)C(F)(F)F)C(F)(F)F`, the result in assay [1], in assay [2], in assay [3], in assay [4], in [5] and in [6] was inactive. The call in [7], in assay [9] and in assay [10] was inactive.
On to `CCCCOCCOCCOC(=O)CCCCC(=O)OCCOCCOCCCC`, for which the call in [1], in [2], in assay [3], in [4], in assay [5] and in assay [6] was inactive. For the same compound, the compound was classed as inactive in assay [7], in assay [8], in assay [9] and in assay [10].
For `CC/C=C\CCOC(C)=O`, the compound was classed as inactive in assay [1], in assay [2], in assay [3], in assay [4], in assay [5] and in assay [6]. Further, the compound was classed as inactive in [7], in assay [8] and in [10].
For the compound `CCO[Si](CCC(F)(F)C(F)(F)C(F)(F)C(F)(F)C(F)(F)C(F)(F)F)(OCC)OCC`, the outcome in assay [1], in assay [2], in assay [3], in assay [5], in [6] and in [7] was inactive. For the same compound, the call in [10] was inactive.
With `C=CC/C=C/C/C=C/C/C=C/C`, the compound was called inactive in [1], in assay [3], in [5], in [6], in assay [7] and in assay [8]. The compound was called inactive in assay [9] and in [10].
Consider `O=C(O)C(F)(F)C(F)(F)C(F)(F)C(F)(F)C(F)(F)C(F)(F)C(F)(F)C(F)(F)C(F)(F)C(F)F`, for which the outcome in assay [2], in assay [3], in assay [4], in assay [5], in assay [7] and in assay [8] was inactive. The compound was classed as inactive in assay [9] and in [10]. Moreover, the concentration at half-maximal activity (AC50) in assay [6] is 26.3 µM (active).
Take `OCCCC(F)(F)C(F)(F)C(F)(F)C(F)(F)C(F)(F)C(F)(F)C(F)(F)F`: the result in [1], in [3], in assay [4], in [5], in assay [6] and in assay [7] was inactive. For the same compound, the compound was called inactive in [10]. Also, the half-maximal activity concentration (AC50) is 80.6 µM (active) in assay [4]; 264 µM (active) in assay [5]; 19.9 µM (active) in assay [6]; 50 µM (active) in assay [7]; 78.9 µM (active) in assay [10].
Take `CCCCCCS`: the result in assay [1], in assay [3], in assay [5], in assay [6], in assay [7] and in assay [10] was inactive.
For the compound `FC(F)(F)C(F)(F)C(F)(F)C(F)(F)CCI`, the result in assay [2], in assay [3], in assay [4], in assay [5], in assay [6] and in assay [7] was inactive. Moreover, the compound was classed as inactive in [9] and in assay [10]. Moreover, the half-maximal activity concentration (AC50) in assay [6] is 16.3 µM (active).
Regarding `FC(F)(F)C(F)(F)C(F)(F)C(F)(F)C(F)(F)C(F)(F)C(F)(F)Br`, the compound was called inactive in assay [1], in assay [3], in assay [5], in [6], in assay [7] and in [10].
Take `C1COCCN1`: the result in [1], in [3], in assay [4], in assay [5], in [6] and in assay [7] was inactive. The result in assay [8] and in assay [10] was inactive.
As for `O=C(O)C(F)(OC(F)(F)C(F)(OC(F)(F)C(F)(OC(F)(F)C(F)(F)C(F)(F)F)C(F)(F)F)C(F)(F)F)C(F)(F)F` (stereo unspecified), the result in assay [1], in [3], in assay [5], in assay [6], in assay [7] and in assay [8] was inactive. Also, the outcome in [10] was inactive.
In the case of `CCN(CC)c1ccc2c(C)cc(=O)oc2c1`, the compound was called inactive in assay [1], in assay [3], in [4], in assay [5], in [6] and in [7]. Also, the compound was classed as inactive in assay [8] and in assay [10].
With `CCCCCCOC(=O)c1ccccc1O`, the outcome in assay [1], in [2], in assay [3], in assay [5], in assay [7] and in assay [9] was inactive. Also, the call in assay [10] was inactive. Further, the concentration at half-maximal activity (AC50) in assay [6] is 31.4 µM (active).
As for `c1ccc(-c2ccccc2-c2ccccc2)cc1`, the result in assay [1], in assay [3], in [4], in [5], in assay [7] and in assay [8] was inactive. For the same compound, in assay [10], the compound was classed as inactive. For the same compound, in [6], the half-maximal activity concentration (AC50) is 3.47 µM (active).
For `O=C(O)C(F)(F)C(F)(F)C(F)(F)C(F)(F)C(F)(F)C(F)(F)C(F)(F)C(F)(F)Cl`, the compound was called inactive in [1], in assay [2], in assay [3], in [5], in [7] and in assay [10]. Moreover, the half-maximal activity concentration (AC50) in assay [6] was 15.4 µM (active) and 21.7 µM (active).
For `C=CC(F)(F)C(F)(F)C(F)(F)C(F)(F)C(F)(F)C(F)(F)C(F)(F)C(F)(F)F`, the result in [1], in assay [3], in assay [4], in assay [5], in assay [6] and in assay [7] was inactive. Also, the outcome in assay [8], in [9] and in assay [10] was inactive.
